74 compounds from PubChem BioAssay AID624354 (Sanford-Burnham Center for Chemical Genomics, 2012) can be followed below.

In all, about 360,000 compounds went through this assay and about 3,800 (1.1%) were called active. The full list was thinned out, with actives kept by preference. Unmarked numbers belong to inactive results.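 The calls were made as follows: active = compounds causing at least 50% loss of cell viability in the single-dose screen, relative to plate controls; inactive = the rest.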

A short description of this test: TRAIL-exposed caspase-8 expressing cell killing – NB7+C8 cells, ATPlite luminescence, TRAIL sensitizer project, primary screen (AID 624354). The note with it: at 10 µM, hits give high values. (In general: In ATP-based viability assays light output follows the ATP content of the culture.)
For the compound `CC(C)(C)CC(=O)Nc1nc(C(N)Cc2ccc(C(F)(F)F)cc2)cs1` (centres undefined), the inhibition (viability loss, TRAIL sensitization) is -0.292%.
Then `Cc1cc(C)cc(OCc2nnc(SCC(=O)OC3CCCCC3)o2)c1`, with -14.3%; and `Cc1ccc2nc(-c3ccc(Br)cc3)cn2c1`, with 67.2% (active).
The value for `O=C(NCC(O)c1nc2ccccc2[nH]1)c1ccc(Br)cc1` (centres undefined) was -0.934%.
As to `Cc1cc(N=Nc2ccc3ccccc3c2)ccc1O`, the inhibition (viability loss, TRAIL sensitization) was 55.4% (active).
Then `CCc1nc2ccc(C(=O)Nc3cccc(OC)c3)cn2c1N(CCC(C)C)CCN(C)C`, with 15.5%; and `O=C(c1cccs1)N1C[C@H](n2cc(C3CC3)nn2)[C@@H](O)C[C@@H]1c1ccccc1`, with -1.93%.
The value for `CC(C)(C)Oc1ccccc1Nc1nc(NCCO)nc(N2CCCC2)n1` was -17.8%.
With `O=C(NCCCN1CCN(c2ccccc2F)CC1)C1CCC(=O)N1C1CCCCC1` (centres undefined), the inhibition (viability loss, TRAIL sensitization) is 0.0726%.
The value for `O=C(O)CC(SCC(=O)Nc1ccc(Br)cc1)C(=O)O` (centres undefined) was -3.72%; that for `COc1ccc(-c2cn3ccc(C)cc3n2)cc1` was 87.1% (active); that for `COC(=O)[C@@]1(Sc2ccc(C)cc2)CC(=O)N(c2cccc(SC)c2)[C@@H]1c1ccccc1` was 24.6%.
Then `CCc1ccc(S(=O)(=O)Nc2ccc(C)c(NS(C)(=O)=O)c2)cc1`, with -5.21%; and `CCCc1cc(=O)[nH]c(SCC(=O)N2C(C)CCCC2C)n1` (centres undefined), with -9.5%.
Then `O=C(c1cc2ccccc2o1)N1CCN(c2cccc(C(F)(F)F)c2)CC1`, with -2.4%.
In the case of `Cn1c(=NC(=O)c2cnccn2)sc2ccccc21`, the inhibition (viability loss, TRAIL sensitization) was 61.8% (active).
With `O=C(Cc1nc2ccccc2[nH]c1=O)c1ccc(Cl)cc1`, the inhibition (viability loss, TRAIL sensitization) was 60.2% (active).
The value for `O=C(CCNC(=O)c1ccc(Br)cc1)Nc1cccc(S(=O)(=O)N2CCCCC2)c1` was 5.98%; that for `COc1ccc(NC(=O)/C(Cl)=C(/Cl)S(=O)Cc2ccc(C)cc2)cn1` (centres undefined) was 95.5% (active); that for `COc1ccc(CCNC(=O)CN(c2ccccc2)S(C)(=O)=O)cc1OC` was -3.49%.
Then `COc1cccc(NC(=O)CN(C)C(C)C(=O)Nc2ccc(C#N)cc2)c1` (centres undefined), with -8.39%; and `COc1ccc2nc(-c3ccccn3)ccc2c1`, with 80.3% (active).
The value for `CNC(=S)N1CCC(NC(=O)C(Cc2ccc(F)cc2)NC(C)=O)CC1` (centres undefined) was -1.63%.
As to `CC(=O)Nc1ccc(C(=O)/C=C/c2ccc[nH]2)cc1`, the inhibition (viability loss, TRAIL sensitization) was 1.89%.
Consider `COc1ccc(/C=C/CN2CCN(Cc3ccc(C)cc3)C(CCO)C2)cc1` (centres undefined), for which the inhibition (viability loss, TRAIL sensitization) was -0.778%.
Then `O=C(Nc1c(Br)cc2c(c1Br)Cc1ccccc1-2)C(F)(F)F`, with 2.23%.
Then `CN(Cc1ccccc1)S(=O)(=O)c1nnc(NC(=O)c2ccccc2F)s1`, with -10.5%.
The value for `CC1(C)CC(N2CCN(C(c3ccccc3)c3ccccc3)CC2)=CC(=[N+]2CCCCC2)C1` was 53.6% (active); that for `O=C(Nc1ccc2c(c1)OCCO2)C(C1CC1)N1CCC(Cc2ccccc2)CC1` (centres undefined) was 1.75%; that for `O=C(Nc1n[nH]c(C(F)(F)F)n1)c1cccs1` was -2.07%.
Consider `CCC(CC)c1nnc(NC(=O)C2CCN(C(=O)c3ccco3)CC2)s1`, for which the inhibition (viability loss, TRAIL sensitization) is -18.9%.
The value for `CCOC(=O)C1CCN(C(=O)C2CCN(S(=O)(=O)CC)CC2)CC1` was -7.6%; that for `Cc1ccc(C(=O)COC(=O)CCN2C(=O)C3C4CCC(C4)C3C2=O)cc1C` (centres undefined) was -8.78%; that for `C(=N\Nc1ccc2ccccc2n1)/c1ccc2c(c1)OCO2` was 62.1% (active).
Then `COc1cc(OC)cc(-c2nc(=S)n3ccsc3n2)c1`, with -7%.
The value for `OC(CNCc1ccc(Cl)c(Cl)c1)c1ccccc1` (centres undefined) was 1.28%; that for `Cc1ccc(OCCNC(=O)CN2C(=O)NC3(CCCC3)C2=O)cc1` was -18.7%; that for `COCCN(C(=O)CSCc1ccc(C)cc1)c1c(N)n(CC(C)C)c(=O)[nH]c1=O` was -0.426%.
`CCc1ccc(-c2cc3c(=O)n(CC(=O)NCCCN4CCN(Cc5ccccc5)CC4)nc(C)n3n2)cc1`: the inhibition (viability loss, TRAIL sensitization) is 57.1% (active).
Then `O=C(COC(=O)c1ccco1)Nc1ccc(Cl)cn1`, with -1.44%.
The value for `O=C(CSC(=S)N1CCOCC1)c1ccccc1` was 57.5% (active).
Then `O=C(CNC(=O)C(c1ccccc1)c1ccccc1)N/N=C\c1ccc2c(c1)OCO2`, with 9.36%; and `CS(=O)(=O)c1ccc(C(=O)NNC(=O)c2cccs2)cc1`, with -3.16%; and `O=C(/C=C/c1ccc([N+](=O)[O-])o1)NNC(=O)c1ccc(F)cc1`, with 32.1%.
For the compound `Cc1ccnc(NC(=O)c2ccoc2C)c1`, the inhibition (viability loss, TRAIL sensitization) was 11.1%.
Then `Cc1c(Nc2nc3ccccc3nc2NS(=O)(=O)c2cccs2)c(=O)n(-c2ccccc2)n1C`, with -7.01%; and `O=c1c2cc(-c3ccccc3)sc2nc2n1N=C(c1cccs1)CS2`, with 56.6% (active).
Then `O=c1[nH]c(CCl)nc2cc(-c3ccc(Cl)cc3)sc12`, with 94.8% (active); and `COc1ccc(C(C(=O)NC2CCCCC2)N(C(=O)c2snc(C(N)=O)c2N)c2ccccc2OC)cc1` (centres undefined), with 1.04%.
Then `COc1cccc(C(=O)N/N=C(\C)c2cccc(NC(=O)c3ccc(F)cc3)c2)c1OC`, with 16.9%.
With `COc1ccc(NC(=O)C2(C)Cc3c(-c4cccc(NC(C)=O)c4)ccnc3O2)cc1OC` (centres undefined), the inhibition (viability loss, TRAIL sensitization) was 4.61%.
For the compound `N#Cc1ccc(CN2CCN(CC(=O)Nc3ccccc3C(=O)NC3CC3)CC2)cc1`, the inhibition (viability loss, TRAIL sensitization) was -1.82%.
In the case of `COc1ccc(-c2cn3ccsc3n2)cc1`, the inhibition (viability loss, TRAIL sensitization) is 54.1% (active).
Then `C=CCn1cc(Cl)cc(C(=O)Nc2ccccc2)c1=O`, with 6.15%; and `COc1ccc(CN2CC(C(=O)NCCc3ccc(Cl)cc3)CC2=O)cc1` (centres undefined), with 10.4%; and `CC(C#N)OC(=O)c1cccnc1SCC(=O)Nc1ccc2c(c1)OCO2` (centres undefined), with 4.56%.
On to `CCOc1ccc(N/C=C/C(=O)c2ccccc2)cc1`, for which the inhibition (viability loss, TRAIL sensitization) was 66.6% (active).
Turning to `COc1cccc(C(=O)Nc2ccc3nc4n(c(=O)c3c2)CCCCC4)c1`, the inhibition (viability loss, TRAIL sensitization) was 23.6%.
Then `NC(N)=N/N=C/c1ccc(OCc2ccc(Cl)cc2Cl)cc1`, with 50.1% (active); and `COC(C)(C)[C@]12CC(O)(C(C)C)ON1[C@H]1CCCCC1N2O` (some centres undefined), with -21.2%.
The value for `CCOc1ccc(N(CC(=O)NC2CCCCCC2)S(=O)(=O)c2c(C)[nH]c(=O)[nH]c2=O)cc1` was 11.6%.
The value for `O=C(NCc1ccccc1)C1C(=O)N(Cc2ccccc2)C(=O)C1C1(O)CCCC1` (centres undefined) was -9.54%.
In the case of `CCCCN(CC)C(=O)CN(C)S(=O)(=O)c1cccc2nsnc12`, the inhibition (viability loss, TRAIL sensitization) was 4.95%.
Then `O=C(NCCO)C(=O)NCC(c1ccc2c(c1)OCO2)N1CCN(c2ccc(F)cc2)CC1` (centres undefined), with -13%; and `Cc1cc(C)n(C(=O)CCNC(=O)c2ccccc2Cl)n1`, with 4.1%; and `Cc1ccc(S(=O)(=O)NC[C@H]2O[C@@H](n3cnc4c(N)ncnc43)[C@H](O)[C@@H]2O)s1`, with -2.79%.
Regarding `NC(=O)COc1ccc(NC(=O)c2ccccc2-c2ccccc2)cc1`, the inhibition (viability loss, TRAIL sensitization) is -7.08%.
Regarding `Cc1ccc2nc(-c3ccncc3)cc(C(=O)Nc3ccc(OC(F)F)cc3)c2c1`, the inhibition (viability loss, TRAIL sensitization) was 14.5%.
The value for `O=CNc1cc(-c2ccc(C(=O)N3CCOCC3)cc2)cn2c(-c3ccc(F)cc3)cnc12` was 19.1%.
On to `COCCn1c(SCC(=O)Nc2nc(C)cs2)nnc1C(C)C`, for which the inhibition (viability loss, TRAIL sensitization) was -5.23%.
The value for `CN(C)C1=NC[C@H](Cc2ccccc2)N1CCc1ccc(F)cc1` was 6.59%.
The value for `COc1ccc(C(=O)NC(C)Cn2nc(C)cc2C)cc1OC1CCN(C(C)=O)CC1` (centres undefined) was 8.29%; that for `CCCCN1CC(N2CCN(Cc3cccc(C)c3)CC2)CS1(=O)=O` (centres undefined) was 4.54%.
The value for `Cc1cc(Br)cn2c(Cc3ccccc3C(F)(F)F)c(-c3ccc(Cl)cc3)nc12` was 22.1%.
